Lassa entry inh – qHTS for Inhibitors of binding or entry into cells for Lassa Virus; Lassa virus pseudotype entry inhibition, cell reporter; Potency, µM (doses to about 37.9 µM), for the others: top-dose activity change, negative = inhibition, actives largely listed as inhibitors; AID 540256, 2011; hit rate 1.2% among 300,000; calls by dose curve; tested in HEK293 cells; also: potency is read from the fitted curve at half-maximal effect; nearly all actives have a fitted effect of over 50% in size
FMDV antiviral – High Throughput Screening for Foot and Mouth Disease Virus Antivirals | hit rate 1.2% among 410,000 | FMDV antiviral cell-based qHTS | AID 1159524, 2015 | Potency, µM (doses to about 57.9 µM), for inactives: at the top dose activity change, negative = inhibition, actives largely listed as inhibitors; calls by dose curve; tested in HEK293T cells; also: read-out not given here; potency is read from the fitted curve at half-maximal effect; nearly all actives have a fitted effect of over 45% in size
MARV entry inh – qHTS for inhibitors of binding or entry into cells for Marburg Virus; Marburg virus pseudotyped entry inhibition, cell reporter; Potency, µM (titrated, usually from 37.8 µM), for the others: top-dose activity change, negative = inhibition, actives largely listed as inhibitors; hit rate 1.8% among 300,000; AID 540276, 2011; calls by dose curve; tested in HEK293 cells; also: potency is read from the fitted curve at half-maximal effect
HCMV inh – qHTS Assay for inhibitors of the human cytomegalovirus (HCMV). HFF cells, HCMV-luciferase reporter, 72 h; stronger effect = lower value. hit rate 4.5% among 410,000. activity change, negative = inhibition, % at 57.5 µM. AID 1259415, 2018; in the data active = activity change below about -60%; inconclusive = no clear call, values can overlap the other calls; inactive = above about -39%
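Screen run at 2 compound doses on HFFs infected with reporter HCMV, MOI 1 PFU/cell. Luciferase activity from cell lysates at 72 h post infection gave inhibition relative to buffer-only and Salinomycin wells.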
VACV Venus inh – qHTS for Stage-Specific Inhibitors of Vaccinia Orthopoxvirus: Venus Reporter Primary qHTS | Vaccinia virus Venus reporter expression, fluorescence | Potency, µM (highest dose often 36.5 µM), without a hit: top-dose activity change, negative = inhibition, usual class: inhibitors | hit rate 0.46% among 330,000; calls by dose curve; tested in A549 cells; also: potency is read from the fitted curve at half-maximal effect; nearly all actives have a fitted effect of over 30% in size
VACV mCherry inh – qHTS for Stage-Specific Inhibitors of Vaccinia Orthopoxvirus: mCherry Reporter Primary qHTS | Vaccinia virus mCherry reporter infection, fluorescence | hit rate 0.63% among 310,000 | Potency, µM (top dose mostly 36.5 µM), for inactives: top-dose activity change, negative = inhibition, usual class: inhibitors; calls by dose curve; tested in A549 cells; also: potency is read from the fitted curve at half-maximal effect; nearly all actives have a fitted effect of over 35% in size
The depositor's hits bear a star; i = inactive; ? = inconclusive; . = not tested or not shown; [ ] = another dose, or the depositor's remark. Shown are actives, neighbours in structure and some others; about 6.5% of the full set was active somewhere. % is scaled to controls: 0 for no effect and ±100 for the full control effect.

SMILES | Lassa entry inh | FMDV antiviral | MARV entry inh | HCMV inh | VACV Venus inh | VACV mCherry inh
COc1cc2c(cc1OC)C(Cc1ccc(O)cc1)NCC2 (centres undefined) | -1% | -23% | ? | -79* | -7% | -15%
O=C1C(C(=O)N(c2ccccc2)C2CCCCC2)C=NC2SCCN12 (centres undefined) | . | . | 16% | . | . | .
CCOc1ccccc1Nc1cc2n(c(=O)n1)CCc1cc(OC)c(OC)cc1-2 | ? | -15% | ? | 80 | -21% | -27%
Cc1ccc(NC(=O)C(C)n2nnc3sc4c(c3c2=O)CCCC4)cc1Cl (centres undefined) | ? | 0% | 0%[46.1 µM] | -21 | 3% | -1%
Cc1ccc(NC(=O)C2CCN(S(=O)(=O)c3ccc4c(c3)CCCN4C(=O)C3CCC3)CC2)cc1 | -17%[46.1 µM] | -27% | . | -4 | -16% | -14%
Cc1ccccc1OCC(=O)Nc1ccccc1OCc1cc(=O)n2ccccc2n1 | 11%[46.1 µM] | 13% | . | 40 | -14% | -10%
CCN=c1scc(-c2ccco2)n1/N=C/c1ccc(OC)c(O)c1 | ? | -5% | 10% | 45 | -19% | -10%
CC1=C(C(=O)Nc2ccccc2)C(c2ccncc2)n2nc(SCc3ccccc3)nc2N1 (centres undefined) | 21%[46.1 µM] | -9% | 2%[46.1 µM] | 4 | 9% | 2%
CCCN1CNc2c(c(=O)[nH]c(=S)n2CCc2ccccc2Cl)C1 | . | . | . | . | -13% | i
Cn1c(=O)c(C#N)c(-c2ccc(F)cc2)c2cc(C(=O)c3cc(Cl)cc(Cl)c3O)cnc21 | . | ? | . | -61* | . | .
CC(=O)N1CCC2(CC1)C/C(=N\NC(=S)Nc1ccccc1F)c1cc(O)ccc1O2 | ? | -4% | ? | -82* | -16% | ?
CCc1ccc(-c2nc(CSCC(=O)N3CCN(c4ncccn4)CC3)c(C)o2)cc1 | . | 22µM* | -7% | ? | ? | ?
O=C(c1cnc(N2CCCCC2)c2ccccc12)N1CCN(c2cccc(Cl)c2)CC1 | ? | -25% | . | 36 | -28% | -20%
COc1cc(/C=N/NC(=O)Cc2ccccc2)ccc1Oc1ccc([N+](=O)[O-])cc1[N+](=O)[O-] | 9% | -11% | 2% | -62* | . | .
COc1cccc(N2CCN(C(=O)c3cnc4c(-c5ccccc5)c(C)nn4c3C)CC2)c1 | 3%[46.1 µM] | -9% | . | -6 | -4% | -2%
Cn1ncc2c(N3CCN(c4ccccc4F)CC3)ncnc21 | -5%[46.1 µM] | ? | ? | ? | -12% | -23%
CN(Cc1cccc2cnccc12)C(=O)c1cc(COc2ccc(F)cc2F)on1 | . | ? | . | -60* | . | .
COc1cc(NC(=O)c2ccc(Cl)cc2Cl)ccc1-c1cc2ccccc2oc1=O | ? | 3% | -29% | -91* | -19% | -10%
Cc1cc(Cl)ccc1OCC(=O)N(Cc1ccco1)Cc1ccccc1F | 4%[46.1 µM] | ? | -19%[46.1 µM] | -33 | -6% | -1%
COc1ccc(/C=C/C(=O)NC(=S)NCC2CCCO2)cc1 (centres undefined) | ? | -8% | -1%[46.1 µM] | -33 | -9% | -6%
Cc1cc(Sc2nc(N)ncc2[N+](=O)[O-])ncn1 | -11% | ? | ? | -99* | 0% | -4%
CNc1nc2cnc(Nc3ccc(F)cc3)cc2n1-c1cccc(C(F)(F)F)c1 | . | . | . | 4 | . | .
COCCCNc1ncnc2c1sc1nc(-c3ccco3)c3c(c12)CC(C)(C)OC3 | ? | -30% | -20% | 57 | -11% | -13%
CC(C)NC(=S)NC(=O)/C=C/c1ccc(F)cc1 | -9% | -5% | ? | -76* | -10% | -6%
Cc1cc(C)c[n+](C2=C([O-])c3ccccc3C(=O)/C2=N\S(=O)(=O)c2cccs2)c1 | . | 40µM* | . | 0 | . | .
COc1ccc(C)cc1NS(=O)(=O)c1ccc2c(c1)NC(=O)C(C)S2 (centres undefined) | . | 27% | . | -77* | . | .
O=C1CC(C(=O)Nc2ccc(F)cc2)n2cnnc2N1 (centres undefined) | -10% | -8% | 4%[46.1 µM] | -71* | -11% | 3%
CCOC(=O)OC[C@H]1O[C@H](C#Cc2ccc(C)cc2C)C=C[C@H]1OC(=O)OCC | . | . | 4%[14.2 µM] | . | . | .
